# In ChEMBL document CHEMBL3988442, “University of Dundee, Small-Polar-MMV Screening Library” (2021):
# The whole screen tested about 48,000 compounds, of which about 13,000 (27%) showed an effect of 50% or more. The list shows a part of the results.
# Test system: Wolbachia pipientis
# Test: Anti-Wolbachia Cell-Based Screen
# Format: functional
# Set-up: scale not given: in the data most compounds retested in dose-response had high values
# Conditions: 5 µM
row,Compound,Percent Effect [%]
1,O=C(NCCCn1ccnc1)Nc1ccn(CCc2ccccn2)n1,-2.122
2,O=C(C1CCOC1)N1CC2(CCN(c3ccccc3)C2)C1 (centres undefined),126.5
3,CNC(=O)[C@@H]1COC[C@H]2CN(C(=O)COc3ccccc3)C[C@H]21,-5.187
4,CN(c1ncc(C(=O)NCc2ccccc2)c(N)n1)C1CCCCC1,2.294
5,CC(C)n1cnc2c(N3CCCC3)nc(C3CCNCC3)cc21.Cl.Cl,-3.823
6,COc1cccc(C2CCN2C(=O)c2cc(C(C)C)on2)c1 (centres undefined),21.92
7,O=C(Cc1ccccc1O)Nc1ccc(N2CCCC2)nc1,0.2058
8,COCCNC(=O)C[C@@H]1COC[C@H]2CN(C(=O)COC)C[C@@H]12,99.69
9,CN(c1ccncn1)C1CC2(CCN(C(=O)CCc3cccs3)C2)C1 (centres undefined),-6.442
10,CCOc1ccccc1CNC(=O)N1CCC(n2cncn2)CC1,121.4
11,Cc1ccccc1S(=O)(=O)NC(=O)C1(c2ccccc2)CCC1,93.86
12,Cn1cc(CN2CC(C(=O)Nc3ccccc3)C3(CCOCC3)C2)cn1.O=C(O)C(F)(F)F (centres undefined),0.729
13,Cn1c(C(=O)N2CCC(C3OCCO3)CC2)c(Cl)c2ccccc21,4.597
14,O=C(NCCc1ccncc1)c1cccnc1OCC(F)(F)F,113.2
15,COc1cccc(C(=O)Nc2ccc(OCCC(N)=O)cc2)c1OC,3.494
16,CC1CN(CC2CCCC2)CCN1c1ccc2nncn2n1 (centres undefined),-0.9162
17,O=C(O)C(F)(F)F.O=C([C@@H]1C[C@@H]2CCN(C3CCOCC3)C[C@@H]2O1)N1CCCC1,130.2
18,Cc1nn(C)cc1C1=NS(=O)(=O)N(C)C(C(=O)Nc2ccc(Br)cc2)=C1,160.2
19,Cc1ccc(-c2cc(N)c(=O)n(CC(=O)NCC3CC3)n2)s1,-0.7868
20,CC(C)(Oc1ccc(F)cc1)C(=O)NCc1ccco1,-9.094
21,CCc1nn(C)c(Cl)c1CN1CCC2(C1)CN(C)C(=O)O2 (centres undefined),121.6
22,COc1ccc(S(=O)(=O)Cc2noc(CC(C)C)n2)cc1,-2.844
23,Cc1ccc(C(C(=O)O)N(C)CCN2CCOCC2)c(F)c1 (centres undefined),-0.2175
24,O=C(O)C(F)(F)F.O=C([C@@H]1CC[C@@H]2[C@@H](CCN2Cc2ccoc2)O1)N1CCCC1,8.52
25,O=C(O)C(F)(F)F.O=C(O)C(F)(F)F.c1coc(CN2CCCC3(COCCN(Cc4c[nH]nn4)C3)C2)c1 (centres undefined),-3.131

row,Compound,Percent Effect [%]
1,CC(=O)Nc1c(C)noc1/C=C\c1ccc(S(=O)(=O)NC2CC2)cc1,127.5
2,CCn1ncc2c1C(COC)CN(Cc1ccc(C)o1)C2 (centres undefined),99.39
3,Cn1ccnc1CN1C[C@@H](CN2CCC(CO)CC2)[C@@H](CO)C1,-24.97
4,CC(C)(C)c1cc(C(=O)N2CCOC(c3cnccn3)C2)[nH]n1 (centres undefined),139
5,Cn1ccnc1SCc1nc(C(C)(C)NC(=O)OC(C)(C)C)no1,4.931
6,NC(=O)c1cc(C2CCCN(Cc3ccc4c(c3)OCCO4)C2)n[nH]1 (centres undefined),95.83
7,COCC(O)CN1CCC(NC(=O)c2cscc2C)CC1 (centres undefined),-6.433
8,CCN(CC)S(=O)(=O)CC(=O)Nc1ccsc1,-11.66
9,O=C(Cc1cccnc1)N1CCCC2(CCN(C3CCOCC3)C2)C1.O=C(O)C(F)(F)F.O=C(O)C(F)(F)F (centres undefined),3.784
10,COc1ccccc1CC(=O)NS(C)(=O)=O,-0.264
11,Cc1c(C)n(CC(O)CN2CCC(O)CC2)c2c(Cl)cccc12 (centres undefined),9.661
12,Cc1cccc(CN2C[C@@H]3CN(C(=O)c4conc4C)C[C@@H]3C2=O)c1,2.313
13,CCn1cc(S(=O)(=O)NC2CCCN(CC3CCCCC3)C2)cn1 (centres undefined),19.95
14,CN1CC(C)(C)CN(C(=O)CCc2ccccc2)CC1=O,83.23
15,O=C1N(Cc2cccc(F)c2F)CCCC1(O)CNC1CCCC1 (centres undefined),4.204
16,CC[C@@H](CO)NC(=O)c1coc(COc2ccc3sc(C)nc3c2)n1,-14.59
17,FC(F)(F)c1ccnc(N2CCCCCC2)c1,6.382
18,Cc1cc(I)c2c(c1)C(=O)C(CN1CCCC1)(CN1CCCC1)CO2,118.1
19,CCN(CC)c1ccc(NC(=O)NC(C)Cn2cccn2)cn1 (centres undefined),-15.96
20,COc1ccccc1OCCNC(=O)NCc1nc(C)no1,-10.03
21,COCC(=O)N1CCC2(CCC2N(C)Cc2ccco2)CC1.O=C(O)C(F)(F)F (centres undefined),-4.207
22,CC(C)C(=O)NC1CCN(CCO)CC1,-14.55
23,N#Cc1cnc(NC2CCN(C(=O)C3CC3)CC2)c(Cl)c1,-2.67
24,O=C1CCC2(CCCN(C(=O)c3ncc[nH]3)C2)CN1CCc1c[nH]cn1 (centres undefined),2.094
25,CCn1nc2c(cc1=O)CN(Cc1nc(-c3ccsc3)no1)CC2,-2.212

row,Compound,Percent Effect [%]
1,N#Cc1cccnc1N1CCCN(C(=O)CCn2cccn2)CC1,107
2,Cc1cc(C)c(CNC(=O)C2CCCN(c3cnccn3)C2)c(=O)[nH]1 (centres undefined),0.7586
3,CCN1CCCC(CNC(=O)C2(c3cc(C)cc(C)c3)CCC2)C1 (centres undefined),97.54
4,COc1ccc(Cl)cc1-n1nc(C2CCCC2)nc1Cn1cnnn1,-18.77
5,COc1cccc(-c2noc(C3CCN(CC4CCCCC4)C3)n2)c1.Cl (centres undefined),96.8
6,CO[C@@H]1CCC[C@@H](N(C)C(=O)c2cn3cc(C)ccc3n2)[C@H]1O,110.8
7,CC1Cc2ccccc2N1Cc1occc1C(=O)OCC(N)=O (centres undefined),-8.495
8,COc1ccccc1[C@@H]1CN(Cc2ccncc2)C[C@H]1C(=O)O,-10.92
9,O=C1CC(CNc2cncc(Cl)n2)c2ccccc2N1 (centres undefined),-4.513
10,CN(CC(=O)NS(=O)(=O)c1ccsc1)Cc1ccccc1,-14.35
11,COc1cc(N2CC3(CCN(S(C)(=O)=O)C3)C2)ncn1.O=C(O)C(F)(F)F,-16.93
12,CCCc1ncc(CN(C)C2CCCN(CCc3ccccc3)C2)cn1 (centres undefined),-21.26
13,Cc1cc(NC(=O)CCN2CCCC2Cn2cncn2)no1 (centres undefined),7.653
14,Cc1nc2ccccc2n1Cc1cc(C(=O)N2C[C@@H](C)O[C@@H](C)C2)no1,-14.98
15,CCC(=O)N1CCN(Cc2cc(-c3ccncc3)nn2C)CC1,-2.828
16,COc1cccc(C2CN(CCc3ccncc3)CCO2)c1 (centres undefined),114.5
17,O=C(NCCN1CCOCC1)c1ccc(-c2ccc(F)cc2)nc1O,-1.382
18,Cc1ccc(CN2CCCC3(CCCN3S(C)(=O)=O)C2)s1.O=C(O)C(F)(F)F (centres undefined),2.867
19,Cc1nc(C2CCN(C(=O)c3cccnc3)CC2)c2sccn12,-3.155
20,CCc1nc2ccccc2c(=O)n1CC1(O)CCN(C(=O)C(C)C)CC1,101.9
21,Cn1cnc(-c2ccc(F)cc2)c1NC(=O)CCNC(=O)C(C)(C)C,-6.706
22,C1CC(CN2CCOCC3(CCN(C4CCOCC4)C3)C2)CCO1 (centres undefined),-8.937
23,CCN1C[C@@H]2CN(C(=O)C3CC=CC3)C[C@@H]2C1=O,14.39
24,CSc1nnc(C2CCN(C(=O)N3CCCC3)CC2)n1C,86.99
25,CC(C)(C)N1CC(C(=O)NCc2noc(Cc3ccccc3)n2)CC1=O (centres undefined),-0.1463

row,Compound,Percent Effect [%]
1,Fc1cc(CN2CCOC3(CCOCC3)C2)ccc1OC(F)F,-0.1745
2,CC(C)C(NC(=O)c1ccccc1F)C(=O)Nc1cnn(C)c1 (centres undefined),10.34
3,O=C(CNC(=O)Nc1cccc(-c2nccs2)c1)NCCO,-9.757
4,COc1ccnc(CNc2cc(C3CC3)ncn2)c1,-5.331
5,c1csc(-c2nc(CN3CCOC(Cn4cncn4)C3)co2)c1 (centres undefined),1.427
6,Cn1nc(COc2cccnc2)c2c1CCN(CC1CC1)C2.O=C(O)C(F)(F)F.O=C(O)C(F)(F)F,110.2281
7,CN(CCc1ccccc1)c1cnn(CC(=O)N2CCSCC2)c(=O)c1,-7.275
8,CCCn1ncc(CN(CCN(C)C)Cc2ccsc2)c1C,0.1145
9,Cc1ccc(CN2C[C@H](OCCN(C)C)[C@H]3OCCC[C@H]32)o1.O=C(O)C(F)(F)F.O=C(O)C(F)(F)F,11.84
10,COCCN1CCC2(CC1)CC(c1ccccc1)C(=O)N2C (centres undefined),-11.58
11,Cc1nc(COCC2CNCc3nccn3C2)cs1 (centres undefined),1.667
12,CN(CCn1cccn1)c1cc(C(F)(F)F)nc(-c2cccnc2)n1,-9
13,Fc1ccc(CN2CCCCC2Cn2cncn2)c2ncccc12 (centres undefined),6.637
14,Cc1noc([C@@H]2C[C@H](NC(=O)Nc3cccc(F)c3)CN2C)n1,-4.092
15,O=C(O)C1(Oc2ccc3c(c2)OCO3)CCN(C2CCOCC2)CC1,140.6
16,CC/N=c1\nc(NCC)nc2n1C(O)(Nc1cccc(Cl)c1Cl)CS2 (centres undefined),212.9
17,Cc1ccccc1OCC(O)CN1CCC(Cn2cccn2)CC1 (centres undefined),111.1
18,O=C(CC1CC1)N[C@@H]1CN(Cc2ccc(F)cc2)C[C@@H]2CCCO[C@@H]21.O=C(O)C(F)(F)F,-7.276
19,O=C(NCCCn1cccn1)C1CCC(=O)N(Cc2ccccc2F)C1 (centres undefined),-2.925
20,CC(C)CO[C@H]1CN(S(=O)(=O)c2cn(C)cn2)[C@@H]2CCCO[C@H]12.O=C(O)C(F)(F)F,-4.682
21,c1ccc2c(c1)CC(Cc1cc(N3CCCC3)cnn1)CCO2 (centres undefined),-11.32
22,O=C(Cc1ccsc1)N1CCCC(CNS(=O)(=O)Cc2ccccc2)C1 (centres undefined),-10.03
23,Cc1cn2cc(C(=O)NC3CCCN(c4ncccn4)C3)ccc2n1 (centres undefined),-3.56
24,N#Cc1cccc(Cl)c1NCCCc1nc(=O)[nH][nH]1,-19.22
